Results taken from PubChem BioAssay (NCATS).
Unmarked numbers belong to inactive results. Results filed as inconclusive are left out. Entries that show only a call come without a potency. Activity calls are given as the source filed them. The call rests on the fitted dose curve; in most records, active means well fitted inhibition curve with a large enough effect; inconclusive means small, poorly fitted or top-dose-only effect; inactive means flat fitted curve, though single readings scatter.

What follows are molecules tested against Phospholipid hydroperoxide glutathione peroxidase GPX4 (Homo sapiens) (UniProt P36969) (assay: Primary qHTS Assay for Inhibitors of Recombinant Selenoprotein Glutathione Peroxidase 4 (GPX4) (AID 1845192; further: nearly all actives have a fitted effect of over 65% in size; further: potency means the concentration at half of the fitted maximal effect)). Settings: recombinant GPX4, GR-coupled NADPH fluorescence, 15 min; series mostly up to 50 µM.
Phospholipid hydroperoxide glutathione peroxidase GPX4 (Homo sapiens), sequence (P36969 whole entry, looked up): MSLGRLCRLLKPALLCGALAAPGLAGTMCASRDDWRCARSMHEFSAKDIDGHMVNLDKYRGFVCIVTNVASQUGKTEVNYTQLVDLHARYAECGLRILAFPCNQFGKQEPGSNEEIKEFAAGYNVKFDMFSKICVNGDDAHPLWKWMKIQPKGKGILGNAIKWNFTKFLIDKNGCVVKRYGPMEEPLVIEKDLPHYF
How it was run: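 NADPH consumption, followed by fluorescence at 340/450 nm between 0 and 15 min, reports GPX4 activity via coupled glutathione reductase (100 nM). Enzyme 200 nM was pre-exposed to compound 30 min; 0.5 mM cumene hydroperoxide and 1 mM GSH served as substrates.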
`CC1(C)CC2=C3C=CC4C5(C)CCC(O)C(C)(C)C5CCC4(C)C3(C)CCC2(C)C(O)C1` (stereo unspecified) was tested, and the Potency was “inactive”. For `COC(=O)c1cc(OC)c(O[C@@H]2O[C@@H](C)[C@H](O)[C@@H](O)[C@H]2O)c(OC)c1`, the Potency was “inactive”. `C=CC(C)(O)C(O)CC1C(C)(O)C(O)C(O)C2C(C)(C)CCCC21C` (stereo unspecified) was tested, and the Potency was “inactive”. For `C=C[C@]1(C)C=C2CCC3C(C)(CCC[C@@]3(C)C(=O)O)C2CC1` (stereo partly specified), the Potency was “inactive”. In the case of `C/C1=C\CCC2=C[C@@H](OC2=O)c2c(C)coc2C1`, the Potency is reported as “inactive”. With `COc1ncc2cc(C(=O)Nc3cc(C(=O)NCc4cccc(Cl)c4)ccc3Cl)c(=O)[nH]c2n1` the Potency was “inactive”. With `O=C(c1ccc2nccnc2c1)N1CCCCC1` the Potency was “inactive”. With `O=C1Nc2ccccc2C(O)(c2ccccc2)C1O` (stereo unspecified) the Potency was “inactive”. For `C=C1C(=O)O[C@@H]2C[C@H](C)[C@@]3(O)C=C(C(C)=O)[C@]4(CC3C[C@H]12)C(=O)O[C@H]1C[C@@H](C)C(CCC(C)=O)=CC[C@H]14` (stereo partly specified), the Potency was “inactive”. For `CCn1c(=O)c(-c2ccn[nH]2)cc2c(C)nc(N)nc21`, the Potency was 2.55 µM (active). `NC(=O)c1cccc(-c2cc(OC(=O)NC3CCCCC3)ccc2O)c1` was tested, and the Potency was “inactive”. `O=C(Nc1ccccc1)N1CCN(Cc2ccc3ccccc3n2)CC1` was tested, and the Potency was “inactive”. `Cn1nc(C(C)(C)C)cc1C(=O)NC(Cc1cccc(Cl)c1)C(=O)NCC#N` (stereo unspecified) was tested, and the Potency was “inactive”. With `CCO[C@@H]1OC(=O)C[C@@H]1NC(=O)[C@@H]1CCCN1C(=O)[C@@H](NC(=O)c1ccc(N)c(Cl)c1)C(C)(C)C` the Potency was “inactive”. With `C[C@@H]1O[C@@H](O[C@H]2[C@@H]3C=CO[C@@H](O[C@@H]4O[C@H](CO)[C@@H](O)[C@H](O)[C@H]4O)[C@@H]3[C@@]3(CO)O[C@@H]23)[C@H](OC(=O)/C=C/c2ccc(O)c(O)c2)[C@H](O)[C@H]1O` the Potency was “inactive”. `COc1ccc(CC2NCCc3c2[nH]c2ccc(C)cc32)cc1OC` (stereo unspecified) was tested, and the Potency was “inactive”. With `C=C1CCC2C(C)(C(=O)OC)CCCC2(C)C1CCC(C)CC(=O)O` (stereo unspecified) the Potency was “inactive”. For `Cc1cc(-c2cc(O)ccc2Cl)cc2nnc(Nc3ccc(OCCN4CCCC4)cc3)nc12`, the Potency was “inactive”. With `CC(C)(O[C@@H]1O[C@H](CO)[C@@H](O)[C@H](O)[C@H]1O)C(OC(=O)/C=C\c1ccc(O)cc1)C(=O)OCc1ccc(O[C@@H]2O[C@H](CO)[C@@H](O)[C@H](O)[C@H]2O)cc1` (stereo partly specified) the Potency was “inactive”. `C=C[C@H]1C(O[C@@H]2O[C@H](CO)[C@@H](O)[C@H](O)[C@H]2O)OC=C2C(=O)N3CCc4c([nH]c5ccccc45)C3CC21` (stereo partly specified) was tested, and the Potency was “inactive”. In the case of `C=C(C(=O)OC)C1C(O)CC2(C)C(O)CCC(=O)C2C1O` (stereo unspecified), the Potency is reported as “inactive”. `COc1cc(NC(=O)Nc2cccc(CNC(=O)O[C@H]3CCOC3)c2)ccc1-c1cnco1` was tested, and the Potency was “inactive”. With `C/C=C(\C)C(=O)OCC1OC(OC2OC(COC(=O)/C(C)=C/C)C(OC3OC(CO)C(OC(=O)/C(C)=C/C)C(OC(=O)/C(C)=C/C)C3O)C(O)C2O)C(O)C(O)C1OC1OC(CO)C(OC(=O)/C(C)=C/C)C(OC(=O)/C(C)=C/C)C1O` (stereo unspecified) the Potency was “inactive”. With `C=CC(C)(C)C12C=C(OC)C(=O)N3C(C(C)C)C(=O)NC31N(OC)c1ccccc12` (stereo unspecified) the Potency was “inactive”. With `CC/C=C\CCO[C@@H]1O[C@H](CO)[C@@H](O)[C@H](O)[C@H]1O` the Potency was “inactive”. In the case of `O=C(O)/C=C/c1cc2c(cc1O[C@@H]1O[C@H](CO)[C@@H](O)[C@H](O)[C@H]1O)OCO2`, the Potency is reported as “inactive”. In the case of `C[C@@H]1O[C@@H](O[C@H]2[C@H](O[C@H]3CC[C@@]4(C)C(CC[C@]5(C)C4C=C[C@]46OC[C@@]7(CCC(C)(C)C[C@H]74)[C@@H](O)C[C@]65C)[C@]3(C)CO)O[C@H](CO)[C@@H](O)[C@@H]2O[C@@H]2O[C@H](CO)[C@@H](O[C@@H]3O[C@@H](C)[C@H](O)[C@@H](O)[C@H]3O)[C@H](O)[C@H]2O)[C@H](O)[C@H](O)[C@H]1O` (stereo partly specified), the Potency is reported as “inactive”. `C=C1C[C@]23C[C@H]1CC[C@H]2[C@@]12CC[C@H](O)[C@@](C)(C(=O)O1)[C@H]2[C@@H]3C(=O)O` was tested, and the Potency was “inactive”. In the case of `CC(C)C[C@H](CC(=O)NO)C(=O)N[C@@H](Cc1ccc2ccccc2c1)C(=O)N[C@@H](C)C(=O)NCCN`, the Potency is reported as “inactive”. For `CCCC(=O)O[C@@H]1[C@@H]2[C@@H](OC(C)=O)[C@]3(C)C(=O)[C@H]4[C@@H](OC(C)=O)C(C)(C)C[C@H]4[C@]3(C)C(=O)[C@@]2(OC(C)=O)C[C@@H]1C`, the Potency was “inactive”.

The molecules below were run against Luciferin 4-monooxygenase (Photinus pyralis) (UniProt P08659) (assay: Primary firefly luciferase (FLuc) qHTS assay for identification of artifact compounds. (AID 1845220; further: nearly all actives have a fitted effect of over 60% in size)). Settings: purified firefly luciferase, luminescence, 5 min; series mostly up to 54.1 µM.
How it was run: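 FLuc 10 nM; luciferin 10 uM; ATP 10 uM; Tris-acetate pH 7.6, Mg-acetate 10 mM; 15 min RT preincubation; 5 min reaction; luminescence.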
Work on `C[C@@H]1O[C@@H](O[C@@H]2[C@@H](O[C@@H]3O[C@@H](C)[C@H](O[C@@H]4OC[C@H](O)[C@H](O[C@@H]5OC[C@@H](O)[C@H](O)[C@H]5O)[C@H]4O)[C@@H](O[C@@H]4OC[C@](O)(CO)[C@H]4O)[C@H]3O)[C@H](OC(=O)[C@]34CCC(C)(C)C[C@H]3C3=CCC5[C@@]6(C)C[C@H](O)[C@H](O[C@@H]7O[C@H](CO[C@@H]8OC[C@H](O)[C@H](O)[C@H]8O)[C@@H](O)[C@H](O)[C@H]7O)C(C)(C)C6CC[C@@]5(C)[C@]3(C)C[C@H]4O)OC[C@H]2O)[C@H](O)[C@H](O)[C@H]1O` (stereo partly specified) yielded an activity change, negative = inhibition of 1.22% [at 11.6 µM]. `Cc1cc(C(=O)Nc2cccc(C(=O)Nc3cccc(C(F)(F)F)c3)c2)on1` was tested, and the Potency was “inactive”. For `COc1ccc2c(OC)c3ccoc3nc2c1OC`, the Potency was “inactive”. With `COc1c2cc(c(O)c1OC)-c1cc(ccc1O)CCC(O)CCCC2` (stereo unspecified) the Potency was “inactive”. In the case of `O=C1NC(=O)C(c2cn3c4c(cccc24)CCC3)C1c1c[nH]c2ccccc12` (stereo unspecified), the Potency is reported as “inactive”. For `Cc1cccc(-c2[nH]c(Cc3cccc(C(N)=O)c3)nc2-c2ccc3nccnc3c2)n1`, the Potency was “inactive”. With `C[C@@H]1C[C@@H](O)[C@@]23CO[C@@H](O)[C@@H]2CCC[C@@H]3[C@@]12C[C@@H](c1ccoc1)OC2=O` the Potency was “inactive”. With `CC[C@H](NC(=O)[C@H](CS(=O)(=O)CC1CC1)N[C@@H](c1ccc(F)cc1)C(F)(F)F)C(=O)C(=O)NC1CC1` the Potency was “inactive”. In the case of `O=C(O)CCCCCC[C@H]1C(=O)NC(=O)N1CC[C@@H](O)C1CCCCC1`, the Potency is reported as “inactive”. With `CC1(C)CC2=C3C=CC4C5(C)CCC(O)C(C)(C)C5CCC4(C)C3(C)CCC2(C)C(O)C1` (stereo unspecified) the Potency was “inactive”. `COC(=O)c1cc(OC)c(O[C@@H]2O[C@@H](C)[C@H](O)[C@@H](O)[C@H]2O)c(OC)c1` was tested, and the Potency was “inactive”. `C=CC(C)(O)C(O)CC1C(C)(O)C(O)C(O)C2C(C)(C)CCCC21C` (stereo unspecified) was tested, and the Potency was “inactive”. `C=C[C@]1(C)C=C2CCC3C(C)(CCC[C@@]3(C)C(=O)O)C2CC1` (stereo partly specified) was tested, and the Potency was “inactive”. `C/C1=C\CCC2=C[C@@H](OC2=O)c2c(C)coc2C1` was tested, and the Potency was “inactive”. In the case of `COc1ncc2cc(C(=O)Nc3cc(C(=O)NCc4cccc(Cl)c4)ccc3Cl)c(=O)[nH]c2n1`, the Potency is reported as “inactive”. For `O=C(c1ccc2nccnc2c1)N1CCCCC1`, the Potency was “inactive”. For `O=C1Nc2ccccc2C(O)(c2ccccc2)C1O` (stereo unspecified), the Potency was “inactive”. In the case of `C=C1C(=O)O[C@@H]2C[C@H](C)[C@@]3(O)C=C(C(C)=O)[C@]4(CC3C[C@H]12)C(=O)O[C@H]1C[C@@H](C)C(CCC(C)=O)=CC[C@H]14` (stereo partly specified), the Potency is reported as “inactive”. For `CCn1c(=O)c(-c2ccn[nH]2)cc2c(C)nc(N)nc21`, the Potency was “inactive”. With `NC(=O)c1cccc(-c2cc(OC(=O)NC3CCCCC3)ccc2O)c1` the Potency was “inactive”. For `O=C(Nc1ccccc1)N1CCN(Cc2ccc3ccccc3n2)CC1`, the Potency was “inactive”. In the case of `Cn1nc(C(C)(C)C)cc1C(=O)NC(Cc1cccc(Cl)c1)C(=O)NCC#N` (stereo unspecified), the Potency is reported as “inactive”. For `CCO[C@@H]1OC(=O)C[C@@H]1NC(=O)[C@@H]1CCCN1C(=O)[C@@H](NC(=O)c1ccc(N)c(Cl)c1)C(C)(C)C`, the Potency was “inactive”. With `C[C@@H]1O[C@@H](O[C@H]2[C@@H]3C=CO[C@@H](O[C@@H]4O[C@H](CO)[C@@H](O)[C@H](O)[C@H]4O)[C@@H]3[C@@]3(CO)O[C@@H]23)[C@H](OC(=O)/C=C/c2ccc(O)c(O)c2)[C@H](O)[C@H]1O` the Potency was “inactive”. `COc1ccc(CC2NCCc3c2[nH]c2ccc(C)cc32)cc1OC` (stereo unspecified) was tested, and the Potency was “inactive”. With `C=C1CCC2C(C)(C(=O)OC)CCCC2(C)C1CCC(C)CC(=O)O` (stereo unspecified) the Potency was “inactive”. With `Cc1cc(-c2cc(O)ccc2Cl)cc2nnc(Nc3ccc(OCCN4CCCC4)cc3)nc12` the Potency was “inactive”. For `CC(C)(O[C@@H]1O[C@H](CO)[C@@H](O)[C@H](O)[C@H]1O)C(OC(=O)/C=C\c1ccc(O)cc1)C(=O)OCc1ccc(O[C@@H]2O[C@H](CO)[C@@H](O)[C@H](O)[C@H]2O)cc1` (stereo partly specified), the Potency was “inactive”. In the case of `C=C[C@H]1C(O[C@@H]2O[C@H](CO)[C@@H](O)[C@H](O)[C@H]2O)OC=C2C(=O)N3CCc4c([nH]c5ccccc45)C3CC21` (stereo partly specified), the Potency is reported as “inactive”. For `C=C(C(=O)OC)C1C(O)CC2(C)C(O)CCC(=O)C2C1O` (stereo unspecified), the Potency was “inactive”. With `COc1cc(NC(=O)Nc2cccc(CNC(=O)O[C@H]3CCOC3)c2)ccc1-c1cnco1` the Potency was “inactive”. With `C/C=C(\C)C(=O)OCC1OC(OC2OC(COC(=O)/C(C)=C/C)C(OC3OC(CO)C(OC(=O)/C(C)=C/C)C(OC(=O)/C(C)=C/C)C3O)C(O)C2O)C(O)C(O)C1OC1OC(CO)C(OC(=O)/C(C)=C/C)C(OC(=O)/C(C)=C/C)C1O` (stereo unspecified) the outcome was “inactive [at 11.6 µM]”. `C=CC(C)(C)C12C=C(OC)C(=O)N3C(C(C)C)C(=O)NC31N(OC)c1ccccc12` (stereo unspecified) was tested, and the Potency was “inactive”. With `CC/C=C\CCO[C@@H]1O[C@H](CO)[C@@H](O)[C@H](O)[C@H]1O` the Potency was “inactive”. In the case of `O=C(O)/C=C/c1cc2c(cc1O[C@@H]1O[C@H](CO)[C@@H](O)[C@H](O)[C@H]1O)OCO2`, the Potency is reported as “inactive”. In the case of `C[C@@H]1O[C@@H](O[C@H]2[C@H](O[C@H]3CC[C@@]4(C)C(CC[C@]5(C)C4C=C[C@]46OC[C@@]7(CCC(C)(C)C[C@H]74)[C@@H](O)C[C@]65C)[C@]3(C)CO)O[C@H](CO)[C@@H](O)[C@@H]2O[C@@H]2O[C@H](CO)[C@@H](O[C@@H]3O[C@@H](C)[C@H](O)[C@@H](O)[C@H]3O)[C@H](O)[C@H]2O)[C@H](O)[C@H](O)[C@H]1O` (stereo partly specified), the activity change, negative = inhibition is reported as -4.04% [at 11.6 µM].
